The record followed here is publication PMC12136788.

Substitutions are numbered along the chain they refer to. The full ranking holds about 5,800 sequences; the median of “enrichment r” is about 0.54, and the highest 2% start at about 16. Only a selection was taken, and the highest values are over-represented in it overall.

The chains are these.
B1: chr8:22006149:22006250:+|3pUTR|ENSG00000130227|msi1|total|mutant (ssRNA)
RNA: GGGAGUUCUACAGUCCGACGAUCGAAUGUAUGAACUGGAGGAAGUUACUACAGUGGAAGGGUUCUUAAUAACAAGGUCUACCCCGCAUGAAGUAUUUAACAUUCUCCCAUCCCUUAAAAAAUAUACAUUUUUAUAAAAUGAAACAACAGAGGAUUGAGCAUCA
B2: chr6:145799413:145799514:-|3pUTR|ENSG00000118496|msi1|total|mutant (ssRNA)
RNA: GGGAGUUCUACAGUCCGACGAUCUUAUCUCACAUACUUACAACUCAACACACAGAGUGACCAUGUGCAGCUUUCUUUUUUGUCCGAUGCCACAUCCGAAGACUCAUCGCAGUGUGUUAUAUGACAGGACAAAGCAAAAACAAACAACAGAGGAUUGAGCAUCA
B3: chr11:46383557:46383658:+|3pUTR|ENSG00000110492|msi1_unk|FALSE|overlapping (ssRNA)
RNA: GGGAGUUCUACAGUCCGACGAUCCCACGCCCUCCCUCUCCCAGGCCCGAGAUGUGACCCACCAGUGCCUUCUGUCUGCUCGUUAGCUUUAAUCAAUCAUGCCCUGCCUUGUCCCUCUCACUCCCCAGCCCCACCCCUAAGUGCCAACAGAGGAUUGAGCAUCA
B4: ENSG00000066933:stop:overlap|stop_codon|ENSG00000066933|stop_codon|NA|stop_codon (ssRNA)
RNA: GGGAGUUCUACAGUCCGACGAUCAUAGCUCAGAGAAUUUGAAUAUGGAGUCUGAAUAUGCUAUCUCUGAGAAAUCAGAAGCUUAGCCCUUAGCUCCCUGAAGACAGCUGGCAAGUCUGAACCUUCCAGCAAGUUGCGAAAGCACAACAGAGGAUUGAGCAUCA
B5: chr4:124666837:124666938:-|3pUTR|ENSG00000151458|msi1|total|mutant (ssRNA)
RNA: GGGAGUUCUACAGUCCGACGAUCAAUGAUUUCUUGGCAGUUUAAAAAAAAUAUUUUACCGCCGUUCCGGGAGCUGCUUUAAGCCGUUUAAAUCUGGAUUUUCCCAGCCGAAUUCUUCUCAUCUCUGGCUAAACAUGUCAGAACCAACAGAGGAUUGAGCAUCA
B6: chr4:124666837:124666938:-|3pUTR|ENSG00000151458|msi1|FALSE|unique (ssRNA)
RNA: B5 RNA with C58U, C59A, C61U, C62A, C66U, C67A, C83U, C84A, C107U, C108A
B7: ENSG00000107863:be:win_551|CDS|ENSG00000107863|bound_else_gene|NA|bound_elsewhere_windowed (ssRNA)
RNA: GGGAGUUCUACAGUCCGACGAUCAAGGCAACGAAGCUUAUAGCGGCAAUGCCCGCAAUAUACCUGAACCUCCACCAAUCUGCUAUCCCUGGCUGCCAUCUGCCCCAUCAGCCAUGGCACAGCCAGUUGAAAUAUCUCCUCCUGCAACAGAGGAUUGAGCAUCA
B8: chr8:65707876:65707977:+|CDS|ENSG00000066855|unk|FALSE|unique (ssRNA)
RNA: GGGAGUUCUACAGUCCGACGAUCCCUGCUGCCCUCAUAGCAGAGGCUCUGAAAAAGAAAUUUGCUUAUCGGUAUCGAAGUGAUAGCCAAGAUGAAGUUGAAAAAGGAAUUCCAAAGUCUGAAUCAGAGGCCACCUCAGAGAGACAACAGAGGAUUGAGCAUCA
B9: chr10:92030471:92030572:+|3pUTR|ENSG00000095564|unk|total|mutant (ssRNA)
RNA: GGGAGUUCUACAGUCCGACGAUCUAUUUUUUUAUUAACUAUUUAUUUGCCCGUUCCAUAAACCAGCUCUUUAACACCGCUUACCGUAAUUGAUAUUUUCUCCGAAUAAGUACAGAGCAAUAUAUCAUUAAAGGGCUAUGAAGGCAACAGAGGAUUGAGCAUCA
B10: chr20:11926050:11926151:+|3pUTR|ENSG00000132640|msi1|FALSE|unique (ssRNA)
RNA: GGGAGUUCUACAGUCCGACGAUCAUGAAAUGGAAUGAAGGCUAAUAUGCUUGCUUUAUUUACUUUUGUAAUCUUGGAUUUUGUAGCUUUUAAAACUAGAAACCAUUGUUCUAACAAAGCAGGCAACUUUAUUCUAUAAACACACAACAGAGGAUUGAGCAUCA
B11: chr1:235448940:235449205:-|3pUTR|ENSG00000162885|unk|FALSE|unique (ssRNA)
RNA: GGGAGUUCUACAGUCCGACGAUCAAUAGAGAAUUCCAUUAAAACUAGUCUUAUGACAGAUAUUAACUGUGUUCAGAUUUUAUUAGGCUAGCUAGUUUCUUUCUAUUUAAUAUUUAAAUCUUAUCAUGAAAUGCAGUGAUGAGCCAACAGAGGAUUGAGCAUCA
B12: chr10:92030471:92030572:+|3pUTR|ENSG00000095564|unk|FALSE|unique (ssRNA)
RNA: B9 RNA with C50U, C51A, C76U, C77A, C83U, C84A, C101U, C102A
B13: chr20:11926050:11926151:+|3pUTR|ENSG00000132640|msi1|total|mutant (ssRNA)
RNA: B10 RNA with U83C, A84C, U96C, A97C
B14: chr13:32776882:32776983:+|3pUTR|ENSG00000083642|unk|total|mutant (ssRNA)
RNA: GGGAGUUCUACAGUCCGACGAUCAAAGUGUUUUGAAUUGUGUCUUAAUCUCUCCAUAUUCAACUAUUCUUCAUUUACAACAACCGUGACACCAGUAAUUAUGAGAGGCUGUCAUAUAUCAAAGCAGCUCAGGUGGGAUCAACACAACAGAGGAUUGAGCAUCA
B15: chr3:10101824:10101929:+|3pUTR|ENSG00000144554|unk|FALSE|unique (ssRNA)
RNA: GGGAGUUCUACAGUCCGACGAUCAAAAUCUCUGAGUCAUGAUUCUGGACUUUGGGAGCUAGUUUUGAAACUCUGAUUUAUUGUAGAACUUAGGCUUGUACCAAUUUUACAAAUAAAUUCUGUUCUAAGUUCUGCCUCAGUUGCCAACAGAGGAUUGAGCAUCA

In this test the target is MSI1 full-length (mouse, UniProt Q61474 1-362). Kind of test: nsRBNS (natural sequence RNA bind-n-seq); RBNS binding buffer (assumed for nsRBNS): 25 mM Tris pH 7.5, 150 mM KCl, 3 mM MgCl2, 0.01% Triton X-100, 500 ug/ml BSA, 20 U/ml SUPERase-In, 4 C; UNK is unkempt and MSI1 is Musashi-1; names of the RNAs are library labels; protein concentration not given here; high values mean tight binding.
MSI1 full-length, sequence (Q61474 whole entry): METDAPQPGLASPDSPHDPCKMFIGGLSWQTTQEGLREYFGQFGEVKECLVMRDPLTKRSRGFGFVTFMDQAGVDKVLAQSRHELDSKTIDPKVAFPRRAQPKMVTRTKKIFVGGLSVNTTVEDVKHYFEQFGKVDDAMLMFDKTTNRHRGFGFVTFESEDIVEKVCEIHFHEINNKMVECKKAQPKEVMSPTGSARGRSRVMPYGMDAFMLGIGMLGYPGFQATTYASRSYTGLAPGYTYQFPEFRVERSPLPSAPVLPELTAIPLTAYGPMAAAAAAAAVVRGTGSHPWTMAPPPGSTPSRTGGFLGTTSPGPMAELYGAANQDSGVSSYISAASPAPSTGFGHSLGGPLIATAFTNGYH
In turn, B1 showed a binding signal of 0.38 enrichment R.
For B2, the binding signal worked out at 0.363 enrichment R.
B3 gave a binding signal of 1.31 enrichment R.
On to B4, for which the binding signal came out at 16.9 enrichment R.
Molecule B5 returned a binding signal of 0.225 enrichment R.
As for B6, the binding signal is 23.2 enrichment R.
As to B7, the binding signal was 0.51 enrichment R.
With B8, the binding signal came to 0.29 enrichment R.
Next, B9: 27.9 enrichment R; B10: 1.07 enrichment R.
In turn, B11 returned a binding signal of 13.3 enrichment R.
As to B12, the binding signal was 39.5 enrichment R.
The figure for B13 is 0.37 enrichment R.
Consider B14, for which the binding signal is 0.958 enrichment R.
B15: the binding signal came out at 0.376 enrichment R.
